Measurements as given in PubChem BioAssay AID1159580 (chemical genetic matrix, 2015).
Among all 5,500 compounds or so, about 2,000 (36%) were called active. Another 18% or so got no clear call; they are omitted. Rule as the data show it: active = normalized growth mostly below about 0.91 (no sharp cut-off); inconclusive = no clear call, values can overlap the other calls; inactive = mostly above about 0.92. This is one part of the list.

Assay: chemical genetic growth profiling, strain panel (AID 1159580);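 also: tested at 20 µM; growth read once vehicle control cultures reached saturation at 30 °C; 1 = growth at the plate median or of vehicle wells; lower values mean less growth of the strain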
Conditions: growth OD

Measured: normalized growth

CC(=O)OCC(=O)[C@@]1(O)CCC2C3CCC4=CC(=O)C=CC4(C)C3[C@@H](O)C[C@@]21C (stereo partly drawn)
inactive: S. cerevisiae deletion strains, locus YKL009W, strain mrt4, stronger effect = lower value 1.07 | S. cerevisiae deletion strains, locus YKL068W, stronger effect = lower value 1.01 | S. cerevisiae deletion strains, locus YKL085W, strain MDH1 (second series), stronger effect = lower value 1.01 | S. cerevisiae deletion strains, locus YKL085W, strain MDH1, stronger effect = lower value 1.01 | S. cerevisiae deletion strains, locus YKL160W, strain elf1, stronger effect = lower value 0.973 | S. cerevisiae deletion strains, locus YKL190W, strain CNB1, stronger effect = lower value 1.02 | S. cerevisiae deletion strains, locus YKR001C, strain vps1, stronger effect = lower value 1.02 | S. cerevisiae deletion strains, locus YKR026C, strain gcn3, stronger effect = lower value 0.985 | S. cerevisiae deletion strains, locus YKR091W, strain srl3, stronger effect = lower value 1 | S. cerevisiae deletion strains, locus YLL001W, strain dnm1, stronger effect = lower value 0.953 | S. cerevisiae deletion strains, locus YLL026W, stronger effect = lower value 0.99 | S. cerevisiae deletion strains, locus YLL041C, strain sdh2, stronger effect = lower value 0.998 | S. cerevisiae deletion strains, locus YLR027C, strain aat2, stronger effect = lower value 0.991 | S. cerevisiae deletion strains, locus YLR039C, strain RIC1, stronger effect = lower value 1.04 | S. cerevisiae deletion strains, locus YLR058C, strain SHM2, stronger effect = lower value 0.998 | S. cerevisiae deletion strains, locus YLR102C, strain apc9, stronger effect = lower value 1.01 | S. cerevisiae deletion strains, locus YLR113W, strain HOG1, stronger effect = lower value 0.999 | S. cerevisiae deletion strains, locus YLR221C, strain rsa3, stronger effect = lower value 1.01 | S. cerevisiae deletion strains, locus YLR258W, strain gsy2, stronger effect = lower value 1 | S. cerevisiae deletion strains, locus YLR262C, strain YPT6 (second series), stronger effect = lower value 0.967 | S. cerevisiae deletion strains, locus YLR262C, strain YPT6, stronger effect = lower value 1.04 | S. cerevisiae deletion strains, locus YLR268W, strain sec22, stronger effect = lower value 1.03 | S. cerevisiae deletion strains, locus YLR320W, strain mms22, stronger effect = lower value 0.982 | S. cerevisiae deletion strains, locus YLR330W, strain CHS5, stronger effect = lower value 1.01 | S. cerevisiae deletion strains, locus YLR342W, strain FKS1 (second series), stronger effect = lower value 1.02 | S. cerevisiae deletion strains, locus YLR342W, strain FKS1, stronger effect = lower value 0.992 | S. cerevisiae deletion strains, locus YLR357W, strain rsc2, stronger effect = lower value 0.997 | S. cerevisiae deletion strains, locus YLR370C, strain arc18, stronger effect = lower value 0.984 | S. cerevisiae deletion strains, locus YLR371W, strain rom2, stronger effect = lower value 1.02 | S. cerevisiae deletion strains, locus YLR384C, strain iki3, stronger effect = lower value 0.973 | S. cerevisiae deletion strains, locus YLR418C, strain cdc73, stronger effect = lower value 1.02 | S. cerevisiae deletion strains, locus YML016C, strain PPZ1, stronger effect = lower value 1.01 | S. cerevisiae deletion strains, locus YML032C, strain rad52, stronger effect = lower value 1.03 | S. cerevisiae deletion strains, locus YML120C, strain ndi1, stronger effect = lower value 0.995 | S. cerevisiae deletion strains, locus YML124C, strain tub3, stronger effect = lower value 1.02 | S. cerevisiae deletion strains, locus YMR058W, strain fet3, stronger effect = lower value 0.992 | S. cerevisiae deletion strains, locus YMR078C, strain ctf18, stronger effect = lower value 1.01 | S. cerevisiae deletion strains, locus YMR125W, strain sto1, stronger effect = lower value 1 | S. cerevisiae deletion strains, locus YMR129W, stronger effect = lower value 0.993 | S. cerevisiae deletion strains, locus YMR205C, strain PFK2, stronger effect = lower value 0.99 | S. cerevisiae deletion strains, locus YMR223W, strain ubp8, stronger effect = lower value 1.02 | S. cerevisiae deletion strains, locus YMR231W, strain pep5, stronger effect = lower value 0.992 | S. cerevisiae deletion strains, locus YMR263W, strain SAP30, stronger effect = lower value 1 | S. cerevisiae deletion strains, locus YMR307W, strain GAS1, stronger effect = lower value 1.02 | S. cerevisiae deletion strains, locus YNL067W, strain RPL9B, stronger effect = lower value 1 | S. cerevisiae deletion strains, locus YNL071W, strain lat1, stronger effect = lower value 1.01 | S. cerevisiae deletion strains, locus YNL128W, strain TEP1, stronger effect = lower value 1.01 | S. cerevisiae deletion strains, locus YNL153C, strain GIM3, stronger effect = lower value 1 | S. cerevisiae deletion strains, locus YNL183C, strain NPR1, stronger effect = lower value 0.959 | S. cerevisiae deletion strains, locus YNL209W, strain ssb2, stronger effect = lower value 1 | S. cerevisiae deletion strains, locus YNL233W, strain BNI4, stronger effect = lower value 1.02 | S. cerevisiae deletion strains, locus YNL248C, strain rpa49, stronger effect = lower value 0.989 | S. cerevisiae deletion strains, locus YNL250W, strain rad50, stronger effect = lower value 1.01 | S. cerevisiae deletion strains, locus YNL271C, strain bni1, stronger effect = lower value 1.02 | S. cerevisiae deletion strains, locus YNL298W, strain CLA4, stronger effect = lower value 1.02 | S. cerevisiae deletion strains, locus YNL307C, strain MCK1, stronger effect = lower value 1.02 | S. cerevisiae deletion strains, locus YNL322C, strain KRE1 (second series), stronger effect = lower value 0.992 | S. cerevisiae deletion strains, locus YNR049C, strain mso1, stronger effect = lower value 0.997 | S. cerevisiae deletion strains, locus YNR052C, strain pop2, stronger effect = lower value 1.01 | S. cerevisiae deletion strains, locus YOL006C, strain TOP1, stronger effect = lower value 1.06 | S. cerevisiae deletion strains, locus YOL012C, strain htz1 0.982 | S. cerevisiae deletion strains, locus YOL147C, strain pex11, stronger effect = lower value 1.01 | S. cerevisiae deletion strains, locus YOR001W, strain rrp6, stronger effect = lower value 0.98 | S. cerevisiae deletion strains, locus YOR061W, strain CKA2, stronger effect = lower value 1.01 | S. cerevisiae deletion strains, locus YOR069W, strain VPS5, stronger effect = lower value 1 | S. cerevisiae deletion strains, locus YOR070C, strain gyp1, stronger effect = lower value 0.999 | S. cerevisiae deletion strains, locus YOR080W, strain dia2, stronger effect = lower value 0.984 | S. cerevisiae deletion strains, locus YOR083W, strain WHI5, stronger effect = lower value 0.965 | S. cerevisiae deletion strains, locus YOR106W, strain vam3, stronger effect = lower value 0.973 | S. cerevisiae deletion strains, locus YOR136W, strain idh2, stronger effect = lower value 1.02 | S. cerevisiae deletion strains, locus YOR144C, strain elg1, stronger effect = lower value 1.02 | S. cerevisiae deletion strains, locus YOR184W, strain ser1, stronger effect = lower value 1.01 | S. cerevisiae deletion strains, locus YOR231W, strain MKK1, stronger effect = lower value 0.999 | S. cerevisiae deletion strains, locus YOR265W, strain rbl2, stronger effect = lower value 1 | S. cerevisiae deletion strains, locus YOR270C, strain vph1, stronger effect = lower value 1.01 | S. cerevisiae deletion strains, locus YOR290C, strain snf2, stronger effect = lower value 1.01 | S. cerevisiae deletion strains, locus YOR316C, strain cot1, stronger effect = lower value 1.02 | S. cerevisiae deletion strains, locus YPL051W, strain arl3, stronger effect = lower value 0.986 | S. cerevisiae deletion strains, locus YPL078C, strain atp4, stronger effect = lower value 0.97 | S. cerevisiae deletion strains, locus YPL106C, strain sse1, stronger effect = lower value 1.01 | S. cerevisiae deletion strains, locus YPL240C, strain hsp82, stronger effect = lower value 0.98 | S. cerevisiae deletion strains, locus YPL256C, strain CLN2, stronger effect = lower value 0.96 | S. cerevisiae deletion strains, locus YPR119W, strain clb2, stronger effect = lower value 1.01 | S. cerevisiae deletion strains, locus YPR141C, strain kar3, stronger effect = lower value 1.02 | S. cerevisiae deletion strains, locus YPR163C, strain tif3, stronger effect = lower value 1.02 | S. cerevisiae deletion strains, locus YPR167C, strain met16, stronger effect = lower value 1.02 | S. cerevisiae deletion strains, strain wtn01, stronger effect = lower value 1.01 | S. cerevisiae strains, strain wild type, stronger effect = lower value 1
